Test results published in PubChem BioAssay (EPA / NIEHS).
Several values for one entry are separate records, joined by “and”; a condition that tells them apart may be missing. Equal values may be shown once. Results filed as inconclusive are left out. Activity calls are given as the source filed them. Rule for the calls, unless noted: active = hit-call score of the fitted dose curve at least 0.9, where 1 is the maximum; inactive = score below 0.9.

How the values were obtained:
[1] = read-out: Interleukin 17F (IL17F), IL17F (gene 112744); assay: BSK_BT_xIL17F: BioMAP Diversity Plus: BT Assay for Interleukin 17F (IL17F) Biomarker Activity (AID 2284243); conditions: primary human B cells with PBMC
Outline: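 B cell/PBMC co-culture (human primary), 24 h compound exposure; sIL-17F by Luminex xMAP; gain-of-signal fit vs DMSO baseline.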

[2] = read-out: Actin alpha 1 (ACTA1), ACTA1 (gene 58); assay: BSK_MyoF_ACTA1: BioMAP Diversity Plus: MyoF Assay for Actin alpha 1 (ACTA1) Biomarker Activity (AID 2284244); conditions: primary human lung fibroblasts
Experimental: (§1) BSK_MyoF is a cell-based, multiplexed-readout assay that uses lung fibroblasts, […], with measurements taken at 24 hours after chemical dosing in a microplate: 96-well plate.BSK_MyoF_ACTA1 is an assay component measured in the BSK_MyoF assay. It measures a-SMA antibody related to regulation of gene expression using ELISA technology.Data from the assay component BSK_MyoF_ACTA1 was analyzed at the endpoint, BSK_MyoF_ACTA1, in the positive analysis fitting direction relative to DMSO as the negative control and baseline of activity. Using a type of binding reporter, gain or loss-of-signal activity can be used to understand protein changes. To generalize the intended target to other relatable targets, this assay endpoint is annotated to the 'cell adhesion molecules' intended target family, where the subfamily is 'actin'.
(§2) The levels of cell surface (or secreted, indicated by the prefix "s") biomarker endpoints were measured by ELISA. Overt cytotoxicity to cells in confluent adherent cultures (all systems other than the BT system) was assessed by measuring total protein levels using sulforhodamine B (SRB) staining in parallel cultures at the time of biomarker measurements, indicated as SRB endpoints. For proliferation assays for adherent cell types, individual cell types are cultured at sub-confluence and relative cell numbers quantified by SRB staining at time points optimized for each system (48 h: 3C and CASM3C systems; 72 h: BT and HDF3CGF systems; 96 h: SAg system). SRB was performed by staining cells with 0.1% SRB after fixation with 10% TCA and reading wells at 560 nm.Viability and proliferation of PBMC (T cells) was quantified by Alamar Blue reduction for the SAg and BT systems. For PBMC viability (referred to as PBMC Cytotoxicity within the assay endpoint names), cells were plated (75,000/well in a 96-well plate) and then chemical samples added for 1 h before addition of activators, SEB and TSST-1 (20 ng/mL final concentration each). Cells were incubated for 90 h. Then, Alamar Blue (20 uL/well) (Invitrogen, Cat DAL1100) was added for 6 h, and the plates were read with a fluorescence microplate reader at 546/580 nm (excitation/emission). For PBMC proliferation, cells were plated and activated as above but incubated for only 16 h prior to addition of Alamar Blue. Plates were read after 6 h.

[3] = read-out: Interleukin 2 (IL2), IL2 (gene 3558); assay: BSK_BT_xIL2: BioMAP Diversity Plus: BT Assay for Interleukin 2 (IL2) Biomarker Activity (AID 2284245); conditions: primary human B cells with PBMC
Outline: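 The BT system combines human B cells with peripheral blood mononuclear cells. Twenty-four hours after chemical dosing, secreted IL-2 was measured with xMAP bead technology, and responses were analyzed as increases over DMSO controls.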

[4] = read-out: Basic fibroblast growth factor (bFGF), FGF2 (gene 2247); assay: BSK_MyoF_bFGF: BioMAP Diversity Plus: MyoF Assay for Basic fibroblast growth factor (bFGF) Biomarker Activity (AID 2284246); conditions: primary human lung fibroblasts
Experimental: as §1, with “plate.BSK_MyoF_bFGF” for “plate.BSK_MyoF_ACTA1”, “bFGF” for “a-SMA”, “BSK_MyoF_bFGF” for “BSK_MyoF_ACTA1”, “BSK_MyoF_bFGF,” for “BSK_MyoF_ACTA1,”, “'growth factor'” for “'cell adhesion molecules'”, “'basic fibroblast growth factor '.” for “'actin'.”
as §2

[5] = read-out: Collagen IV, COL4A1 (gene 1282); assay: BSK_MyoF_CollagenIV: BioMAP Diversity Plus: MyoF Assay for Collagen IV Biomarker Activity (AID 2284247); conditions: primary human lung fibroblasts
Outline: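 Human lung fibroblast system, 24 h chemical exposure. Endpoint: Collagen IV by ELISA, upward fit vs DMSO.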

[6] = read-out: Monokine induced gamma interferon (MIG), CXCL9 (gene 4283); assay: BSK_KF3CT_MIG: BioMAP Diversity Plus: KF3CT Assay for Monokine induced gamma interferon (MIG) Biomarker Activity (AID 2284248); conditions: primary human keratinocytes with fibroblasts
Experimental: BSK_KF3CT is a cell-based, multiplexed-readout assay that uses keratinocytes and foreskin fibroblasts, a human skin primary cell co-culture, with measurements taken at 24 hours after chemical dosing in a 96-well plate.BSK_KF3CT_MIG is an assay component measured in the BSK_KF3CT assay. It measures MIG antibody related to regulation of gene expression using ELISA technology.Data from the assay component BSK_KF3CT_MIG was analyzed at the endpoint, BSK_KF3CT_MIG, in the positive analysis fitting direction relative to DMSO as the negative control and baseline of activity. Using a type of binding reporter, gain or loss-of-signal activity can be used to understand protein changes. To generalize the intended target to other relatable targets, this assay endpoint is annotated to the 'cytokine' intended target family, where the subfamily is 'chemotactic factor'.
as §2

[7] = read-out: Vascular cell adhesion molecule 1 (VCAM1), VCAM1 (gene 7412); assay: BSK_BF4T_VCAM1: BioMAP Diversity Plus: BF4T Assay for Vascular cell adhesion molecule 1 (VCAM1) Biomarker Activity (AID 2284249); conditions: primary human bronchial epithelial cells with fibroblasts
Outline: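 Cell-surface VCAM-1 quantified by ELISA after 24 h chemical exposure of human bronchial epithelial/dermal fibroblast co-cultures, with SRB staining in parallel wells for cytotoxicity; DMSO baseline, positive-direction fitting.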

[8] = CCTE_Mundy_HCI_hNP1_Casp3_7: CCTE's Caspase-Glo 3/7 Assay in human neuroprogenitor cells for Apoptosis, Mundy Lab (AID 2284240)
Outline: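 Neuroepithelial-lineage stem cells from WA09 embryonic cells were treated with chemicals after 40–44 h of culture. Twenty-four hours later, caspase-3/7 activation was detected luminescently after a 30 min room-temperature reagent step, with DMSO as baseline.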

[9] = CCTE_Mundy_HCI_hNP1_CellTiter: CCTE's Cell Titer-Glo 2 Assay in human neuroprogenitor cells for Viability, Mundy Lab (AID 2284241; active = hit-call score of the fitted dose curve at least 0.9, where 1 is the maximum;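 for AC50: a hit is a drop in ATP luminescence versus DMSO meaning reduced viability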)
Outline: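 Measures ATP content in human neural progenitors derived from WA09 embryonic cells. Read-out at 26.5 hours after dosing, with DMSO serving as the negative control and baseline.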

[10] = CCTE_Mundy_HCI_Cortical_Synap_Neur_Matur_NeuronCount: CCTE's Synaptogenesis and Neurite Maturation Assay in rat cortical cells for Neuron Count, Mundy Lab (AID 2284242; active = hit-call score of the fitted dose curve at least 0.9, where 1 is the maximum;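 for AC50: neuron number from Hoechst nuclei and MAP2 staining by high-content imaging; hits reduce neuron count versus DMSO baseline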)
Outline: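 Cortical cells from rat are plated, treated with AraC at DIV 5, and exposed to test chemicals with a media change at DIV 7. At DIV 12 they are fixed and immunostained (MAP2, synaptophysin), and imaged neuron counts are compared against DMSO controls.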

Structure (SMILES): O=C(O)C(F)(F)C(F)(F)C(F)(F)C(F)(F)C(F)(F)F
- outcome [1]: inactive
- outcome [2]: inactive
- outcome [3]: inactive
- outcome [4]: inactive
- outcome [5]: inactive
- outcome [6]: inactive
- outcome [7]: inactive

Structure (SMILES): NS(=O)(=O)C(F)(F)C(F)(F)C(F)(F)C(F)(F)C(F)(F)C(F)(F)C(F)(F)C(F)(F)F
- outcome [8]: inactive
- AC50 [1]: 35.5 µM (active) and 45.9 µM (active)
- AC50 [2]: 10.9 µM (active) and 12 µM (active)
- outcome [3]: inactive
- AC50 [4]: 45.6 µM (active) and 45.4 µM (active)
- AC50 [5]: 7.27 µM (active) and 7.31 µM (active)
- AC50 [6]: 27.9 µM (active) and 51.6 µM (active)
- AC50 [7]: 24.8 µM (active) and 23.3 µM (active)

Structure (SMILES): O=S(=O)(O)C(F)(F)C(F)(F)C(F)(F)C(F)(F)F
- outcome [8]: inactive
- outcome [9]: inactive
- outcome [1]: inactive
- outcome [2]: inactive
- outcome [3]: inactive
- outcome [4]: inactive
- outcome [5]: inactive
- outcome [6]: inactive
- outcome [7]: inactive

Structure (SMILES): COc1ccc(O)c(C(C)(C)C)c1
- outcome [8]: inactive
- outcome [9]: inactive
- outcome [10]: inactive
- outcome [6]: inactive

Structure (SMILES): CCOP(=S)(OCC)SCSC(C)(C)C
- outcome [8]: inactive
- outcome [9]: inactive
- AC50 [10]: 9.92 µM (active) and 25.5 µM (active)

Structure (SMILES): Oc1c(Cl)c(Cl)c(Cl)c(Cl)c1Cl
- outcome [1]: inactive
- AC50 [2]: 10.3 µM (active)
- outcome [3]: inactive
- AC50 [4]: 33.5 µM (active)
- AC50 [5]: 30.6 µM (active)

Structure (SMILES): O=C(O)C(F)(F)C(F)(F)C(F)(F)C(F)(F)C(F)(F)C(F)(F)C(F)(F)C(F)(F)F
- outcome [1]: inactive
- AC50 [2]: 30 µM (active) and 40.3 µM (active)
- outcome [3]: inactive
- outcome [4]: inactive
- AC50 [5]: 18.9 µM (active) and 13.9 µM (active)
- outcome [6]: inactive
- AC50 [7]: 12.9 µM (active) and 11 µM (active)

Structure (SMILES): Sc1ccccc1
- outcome [1]: inactive
- outcome [2]: inactive
- outcome [3]: inactive
- outcome [4]: inactive
- outcome [5]: inactive

Structure (SMILES): ClC1=C(Cl)[C@]2(Cl)[C@@H]3[C@@H]4C[C@@H]([C@H]5O[C@@H]45)[C@@H]3[C@@]1(Cl)C2(Cl)Cl
- AC50 [8]: 15 µM (active)
- AC50 [10]: 25 µM (active)

Structure (SMILES): O=C(O)C(F)(F)C(F)(F)C(F)(F)C(F)(F)C(F)(F)C(F)(F)C(F)(F)C(F)(F)C(F)(F)F
- outcome [8]: inactive
- outcome [9]: inactive
- outcome [1]: inactive
- AC50 [2]: 45.3 µM (active) and 23.6 µM (active)
- outcome [3]: inactive
- AC50 [4]: 56.9 µM (active) and 55.4 µM (active)
- AC50 [5]: 7.07 µM (active) and 7.44 µM (active)
- AC50 [6]: 50.1 µM (active) and 45.2 µM (active)
- AC50 [7]: 11.8 µM (active) and 14.2 µM (active)

Structure (SMILES): C=CC(N)=O
- outcome [8]: inactive
- outcome [9]: inactive
- outcome [10]: inactive

Structure (SMILES): CO/C=C(/C(=O)OC)c1ccccc1COc1cccc(C(F)(F)F)n1
- AC50 [8]: 21.7 µM (active)
- AC50 [9]: 81.5 µM (active)
- AC50 [10]: 0.935 µM (active)

Structure (SMILES): O=S(=O)(O)C(F)(F)C(F)(F)C(F)(F)C(F)(F)C(F)(F)C(F)(F)F
- outcome [8]: inactive
- outcome [9]: inactive
- outcome [1]: inactive
- outcome [2]: inactive
- outcome [3]: inactive
- outcome [4]: inactive
- outcome [5]: inactive
- outcome [6]: inactive
- outcome [7]: inactive

Structure (SMILES): ClC1=C(Cl)[C@]2(Cl)[C@@H]3[C@@H](Cl)[C@H]4O[C@H]4[C@@H]3C1(Cl)C2(Cl)Cl
- AC50 [8]: 30.3 µM (active)
- AC50 [9]: 35.9 µM (active)
- AC50 [10]: 7.22 µM (active)
